The values that follow come from PubChem BioAssay AID434970 (Sanford-Burnham Center for Chemical Genomics, 2010).

Hit rate of the full screen: of about 11,000 compounds, about 310 (2.8%) were called active. Rule as the data show it: active = activity change below about -85%; inactive = the rest. Many of the other results were omitted from the sample, so actives are more common in it than they were.

This experiment concerns intestinal alkaline phosphatase [Mus musculus]. Put plainly: mouse intestinal phosphatase enzyme activation – biochemical, luminescence, single concentration, confirmation (AID 434970). The conditions noted are these: purified mouse IAP, CDP-Star luminescence, 30 min, at 10 µM; activation factor: measured here: IAP activation factor, stronger effect = higher value; activity change, negative = activation: stronger effect = lower value.
In the case of `O=C(Nc1ccccc1)c1ccc(S(=O)(=O)N2CCOCC2)cc1`, the activation factor amounted to 1.01 and the activity change, negative = activation was -1.35% (inactive).

With `CCCCSCCCNC(=O)Nc1ccc(CC)cc1`, the activation factor came to 1.39 and the activity change, negative = activation is -38.9% (inactive).

On to `COc1ccc(C2=NOC(Cn3nc(-c4ccccc4)cc3C(=O)NCc3ccccc3OC)C2)cc1` (stereo not given), for which the activation factor was found to be 1.68 and the activity change, negative = activation was -67.7% (inactive).

For the molecule `COc1ccc(C2CC(c3cccc(Cl)c3)=NN2c2ccc(S(N)(=O)=O)cc2)cc1` (stereo not given), the activation factor was 1.79 and the activity change, negative = activation is -78.7% (inactive).

Consider `CCC(C)NCCOCCOc1ccc(F)cc1` (stereo not given), for which the activation factor stood at 1.03 and the activity change, negative = activation is -3.25% (inactive).

As for `O=C(Nc1cccc(F)c1)NC1CCCCCCC1`, the activation factor came out at 2.42 and the activity change, negative = activation was -142% (active).

For the molecule `S=C(NCCC(c1ccccc1)c1ccccc1)Nc1ccc(Cl)cc1`, the activation factor came out at 2.1 and the activity change, negative = activation is -110% (active).

`O=C(Nc1ccc(Cl)c(Cl)c1)Nc1ccc(Br)cc1F`: the activation factor came to 2.24 and the activity change, negative = activation is -124% (active).

Take `Cc1cccc(N/C(N)=N/c2nc(C)cc(C)n2)c1`: the activation factor came to 1.05 and the activity change, negative = activation was -4.7% (inactive).

Take `c1coc(C2Nc3cccc4cccc(c34)N2)c1`: the activation factor came to 0.307 and the activity change, negative = activation was 69.3% (inactive).

In the case of `COc1ccc(NC(=O)Nc2ccc3c(c2)C(=O)N([C@H](C)CO)C[C@H](C)[C@@H](CN(C)C(=O)NC2CCCCC2)O3)cc1`, the activation factor was 1.64 and the activity change, negative = activation was -64% (inactive).

For `Cc1ccc2c(c1)N(CCC(=O)NCc1cccs1)C(=O)C(C)O2` (stereo not given), the activation factor amounted to 1.03 and the activity change, negative = activation was -2.7% (inactive).

Regarding `O=C(Nc1cccc(S(=O)(=O)N2CCCCC2)c1)Nc1ccc(Cl)cc1Cl`, the activation factor was determined as 4.41 and the activity change, negative = activation was -341% (active).

Consider `Cc1onc(-c2ccccc2Cl)c1C(=O)OCC(=O)c1ccc2c(c1)OCCO2`, for which the activation factor came out at 0.972 and the activity change, negative = activation is 2.85% (inactive).

Regarding `COc1ccc(Cl)cc1NC(=O)C1CCCO1` (stereo not given), the activation factor turned out to be 0.924 and the activity change, negative = activation is 7.6% (inactive).
